Compound activity from PubChem.
Compounds with a hit are over-represented: about 1.6% of the library has one in this group of screens.
NSD2 HMT inh: inhibitors of human histone methyltransferase NSD2; NSD2 peptide methylation, AlphaScreen, 120 min; inhibition, % at 12.5 µM; 310,000 compounds, 0.54% hits; in the data active means inhibition above about 50%
CASP6 VEID inh: inhibitors of human caspase-6; purified caspase-6, Z-VEID-R110 cleavage fluorescence; P55212; 350,000 compounds, 0.53% hits; inhibition, % at 12.5 µM;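 active means mean inhibition across replicates at least about 35%, with every replicate also reaching that limit, limit read from the data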;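 further: 0% = median of neutral control wells and 100% = no fluorescence left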
Target sequence (P55212 24-179 limits assumed): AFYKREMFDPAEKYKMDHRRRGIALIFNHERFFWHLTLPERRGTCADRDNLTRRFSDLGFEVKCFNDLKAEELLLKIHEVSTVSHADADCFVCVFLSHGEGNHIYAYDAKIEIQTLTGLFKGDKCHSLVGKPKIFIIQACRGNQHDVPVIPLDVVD
Target sequence (P55212 194-293 limits assumed): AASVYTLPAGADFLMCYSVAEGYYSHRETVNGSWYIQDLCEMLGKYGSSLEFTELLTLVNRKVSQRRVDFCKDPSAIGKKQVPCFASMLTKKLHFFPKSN
SIRT5 block: blocks human SIRT5 desuccinylation of peptide; Q9NXA8; Purified SirT5, succinyl-peptide AMC, trypsin-coupled fluorescence; inhibition, % at 15 µM; 330,000 compounds, 1.1% hits; in the data active means inhibition above about 15%
UBC9 SUMO inh: blocks human SUMOylation mediated by UBC9; HTRF SUMOylation assay, SAE1/SAE2 + UBC9, in vitro; inhibition, % at 35 µM; 290,000 compounds, 0.36% hits; AID 2006; in the data active means inhibition above about 50%, passing the limit was not always enough
Target sequence (P63279 whole entry, looked up): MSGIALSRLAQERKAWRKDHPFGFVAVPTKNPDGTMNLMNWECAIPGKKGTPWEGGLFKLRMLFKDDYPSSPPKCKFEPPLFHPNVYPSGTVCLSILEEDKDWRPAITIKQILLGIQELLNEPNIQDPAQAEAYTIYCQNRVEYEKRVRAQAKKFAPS
Starred values were filed as active, the others as inactive.

How did O=C(C1CCC1)N1CCCCN2[C@H](CO)[C@@H](c3ccc(-c4cccc(F)c4)cc3)[C@@H]2C1 do in these assays?
CASP6 VEID inh: -3; SIRT5 block: -1

Results for Cc1csc(=O)n1CCC(=O)OCc1nnc(-c2ccccc2)o1 ?
NSD2 HMT inh: -2; CASP6 VEID inh: -1; SIRT5 block: 5

How did COc1ccccc1S(=O)(=O)N(C)C[C@@H]1Oc2cc(C#CCC(C)C)ccc2S(=O)(=O)N([C@H](C)CO)C[C@H]1C do in these assays?
CASP6 VEID inh: 5; SIRT5 block: 28*

What do the screens show for `Cc1ccccc1NC(=O)C(C)OC(=O)C1CC(=O)N(Cc2ccco2)C1` (stereo unspecified)?
NSD2 HMT inh: 1; CASP6 VEID inh: 55*; SIRT5 block: -4

Results for CC1=C(C#N)C(=O)NC(=O)/C1=C\c1ccc(-c2cc(C)c(C)cc2[N+](=O)[O-])o1 ?
SIRT5 block: 17*

Results for COc1ccc(NC(=O)Nc2ccc3c(c2)C(=O)N([C@@H](C)CO)C[C@H](C)[C@@H](CN(C)S(=O)(=O)c2ccc(F)cc2)OCCCC[C@H](C)O3)cc1 ?
CASP6 VEID inh: -1; SIRT5 block: 6

Results for COc1ccccc1NC(=O)N1CC(=O)N2[C@H](CO)[C@@H](c3ccc(C#CC4CC4)cc3)[C@H]2C1 ?
SIRT5 block: 22*

What do the screens show for `CCOCCCNC(=O)c1ccc2c(c1)N=C(CC)c1cc(Br)ccc1S2`?
NSD2 HMT inh: -1; CASP6 VEID inh: -1; SIRT5 block: 17*; UBC9 SUMO inh: 8

What do the screens show for `CC1COCC(C)N1C1=C(Cl)C(=O)c2ccccc2C1=O` (stereo unspecified)?
NSD2 HMT inh: 107*; CASP6 VEID inh: 33; SIRT5 block: 0

What do the screens show for `Cc1[nH]c2ccccc2c1C(=O)C(=O)N1CCN(c2ccccc2Cl)CC1`?
NSD2 HMT inh: 0; CASP6 VEID inh: 1; SIRT5 block: 34*; UBC9 SUMO inh: -6

What do the screens show for `CC(C(=O)O)N(C(=O)c1ccccc1)c1ccc(F)cc1` (stereo unspecified)?
CASP6 VEID inh: -1; SIRT5 block: 26*; UBC9 SUMO inh: -4

How did C[C@H](CO)N1C[C@H](C)[C@@H](CN(C)Cc2ccc(F)cc2)Oc2ncc(-c3ccccc3F)cc2C1=O do in these assays?
CASP6 VEID inh: 3; SIRT5 block: 6

What do the screens show for `O=C(CSc1ccsc1[N+](=O)[O-])NCc1ccco1`?
NSD2 HMT inh: 3; CASP6 VEID inh: 46*; SIRT5 block: 0; UBC9 SUMO inh: 4

What do the screens show for `C[C@@H]1CN([C@@H](C)CO)S(=O)(=O)c2ccc(C#CC3CC3)cc2O[C@@H]1CN(C)C(=O)c1cccnc1`?
CASP6 VEID inh: 0; SIRT5 block: 0

Results for COc1ccc(/C=C2\SC(=O)NC2=S)cc1OC ?
NSD2 HMT inh: 7; CASP6 VEID inh: 45*; SIRT5 block: 1; UBC9 SUMO inh: -6

How did O=S(=O)(c1ccc(F)cc1)c1snnc1-c1ccccc1 do in these assays?
NSD2 HMT inh: 4; CASP6 VEID inh: 43*; SIRT5 block: 0; UBC9 SUMO inh: 2

What do the screens show for `O=C(COC(=O)/C=C/c1ccc(Cl)cc1)NC1CCCCCC1`?
NSD2 HMT inh: 9; CASP6 VEID inh: -2; SIRT5 block: -3

Results for CCOc1ccc(-c2noc(CCCC(=O)NC3CCCC3)n2)cc1OC ?
NSD2 HMT inh: -6; CASP6 VEID inh: -1; SIRT5 block: 19*; UBC9 SUMO inh: 11

What do the screens show for `C/C(=N/Nc1ccc(C(=O)O)cc1)c1ccc2c(c1)Nc1ccccc1S2`?
NSD2 HMT inh: 1; CASP6 VEID inh: 12; SIRT5 block: 24*

What do the screens show for `CC(C)NC(=O)N(C)C[C@@H]1OCCCC[C@@H](C)Oc2ccc(N(C)C)cc2C(=O)N([C@@H](C)CO)C[C@H]1C`?
CASP6 VEID inh: 0; SIRT5 block: 3

Results for O=S(=O)(c1ccc(F)cc1)N1CCCCN2[C@@H](CO)[C@H](c3ccc(-c4ccccc4F)cc3)[C@@H]2C1 ?
CASP6 VEID inh: 0; SIRT5 block: 22*

What do the screens show for `C[C@@H]1CN([C@H](C)CO)C(=O)CCCn2cc(nn2)CO[C@@H]1CN(C)Cc1ccc(C(=O)Nc2ccccc2N)cc1`?
CASP6 VEID inh: 1; SIRT5 block: 2

What do the screens show for `C[C@H]1CN([C@@H](C)CO)S(=O)(=O)c2ccc(C#CCN(C)C)cc2O[C@@H]1CN(C)C(=O)c1ccccc1F`?
CASP6 VEID inh: 2; SIRT5 block: -2

What do the screens show for `C[C@@H]1CN([C@@H](C)CO)S(=O)(=O)c2ccc(C#CC3CC3)cc2O[C@H]1CN(C)C(=O)c1cnccn1`?
CASP6 VEID inh: 1; SIRT5 block: 0

Results for Cc1ccc(-c2nc(NC(=O)CSc3cc(C)c4ccccc4n3)ns2)cc1 ?
CASP6 VEID inh: -2; SIRT5 block: -4; UBC9 SUMO inh: -10

How did Cc1ccc(S(=O)(=O)N(C)C[C@H]2OCCCC[C@H](C)Oc3ccc(NC(=O)CCCN(C)C)cc3C(=O)N([C@@H](C)CO)C[C@H]2C)cc1 do in these assays?
CASP6 VEID inh: -2; SIRT5 block: -5

How did COc1ccccc1-c1ccc2n(c1=O)C[C@@H]1[C@@H](CO)[C@H](C(=O)N3CCCCC3)[C@H]2N1CC1CC1 do in these assays?
CASP6 VEID inh: -1; SIRT5 block: 20*

How did O=C(O)C[C@H]1C[C@@H]2c3cc(NC(=O)C4CCOCC4)ccc3O[C@@H]2[C@H](CO)O1 do in these assays?
CASP6 VEID inh: 1; SIRT5 block: -5

What do the screens show for `CCOCCOc1cc(NCc2ccccc2)c2ncn(C(C)C)c2c1`?
CASP6 VEID inh: 41*

What do the screens show for `COc1ccc(NC(=O)N(C)C[C@@H]2Oc3ccc(NC(=O)Nc4c(C)noc4C)cc3CC(=O)N([C@@H](C)CO)C[C@@H]2C)cc1`?
CASP6 VEID inh: -1

How did CS(=O)(=O)Nc1ccc2c(c1)[C@@H]1C[C@@H](CC(=O)NCC(F)(F)F)O[C@@H](CO)[C@@H]1O2 do in these assays?
CASP6 VEID inh: 5; SIRT5 block: -3

What do the screens show for `Cc1cccc2c1NC(=O)C2=O`?
NSD2 HMT inh: 33; CASP6 VEID inh: 28
